Source: PubChem
The list is not random: actives were taken first. Their share in the collection is about 19%.
DT40 TDP1 no CPT – qHTS for Inhibitors of human tyrosyl-DNA phosphodiesterase 1 (TDP1): qHTS in cells in absence of CPT; DT40 Tdp1-/- hTDP1 cells, no CPT, ATP luminescence, 48 h; Potency, µM (series often up to 46.2 µM), most hits filed as inhibitors; 15% of 420,000 active; AID 686978, 2013; further: nearly all actives have a fitted effect of over 55% in size
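Readout: luminescence from CellTiter-Glo after 30 min in the dark at RT. Cells: DT40 Tdp1-/- with stable hTDP1, 400/well. Exposure: compounds alone, ≥48 hr, 37 °C.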
HT1080-NT tox – kills 2HG-producing HT-1080-NT fibrosarcoma cells | HT-1080-NT fibrosarcoma viability, CellTiter-Glo ATP luminescence, 48 h | Potency, µM (titrated, usually from 46.1 µM), actives largely listed as cytotoxic | 1.6% of 360,000 active | AID 686970;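 further: NT is the 2HG producing partner of a matched IDH1 knockdown line; nearly all actives have a fitted effect of over 55% in size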
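750 cells/well, RPMI + 5% FBS; 2 h settle, compound pin-transfer, 48 h at 37 degrees C. CellTiter-Glo 10 min RT, luminescence. Normalized to DMSO and media-only wells.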
HT1080 IDH1KD tx – HT-1080 IDH1 knockdown cell toxicity (counter line); HT-1080 IDH1 knockdown viability, ATP luminescence, 48 h; Potency, µM (doses to about 46.1 µM), most hits filed as cytotoxic; 2% of 360,000 active; AID 686971
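Luminescent ATP read-out (CellTiter-Glo, 10 min at room temperature) after 48 h compound exposure at 37 °C gave viability of IDH1-knockdown HT-1080 cells. Activity was normalised to DMSO and cell-free wells, then fitted as concentration-response curves.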
IL1B secr inh – inhibitors of inflammasome signaling (IL-1 beta secretion). THP-1 LPS/ATP IL-1B secretion, AlphaLISA, 16 h; stronger effect = lower value. activity change, % at 57.5 µM. 4.7% of 360,000 active. AID 743279; in the data active means activity change below about -50%; inconclusive means mostly about -30% to -49%
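Secreted IL-1B measured by AlphaLISA bead assay after 16 h compound exposure of THP-1 cells; compounds (final up to 57.5 uM) added 1 h before LPS (250 ng/mL) and ATP (1.25 mM) stimulation; lower signal means less secretion.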
TDP1 cell CPT – DT40-hTDP1 cell growth loss with CPT | chicken DT40 Tdp1-/-;hTDP1 cells + 20 nM CPT, ATP luminescence, 48 h | Potency, µM (titrated, usually from 46.2 µM), usual class: inhibitors | 12% of 420,000 active | AID 686979; further: nearly all actives have a fitted effect of over 55% in size
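Cell growth measured by CellTiter-Glo luminescence after a minimum 48 h, 37 C compound exposure with 20 nM CPT in Tdp1-knockout DT40 cells stably expressing hTDP1, seeded 400/well; qHTS titration format.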
Each line names hits and unclear results; the compound was inactive in the other large screens. Unless noted, the call rests on the fitted dose curve; in most records, active means well fitted curve in the direction sought with a large enough effect; inconclusive means small, poorly fitted or top-dose-only effect, or another doubt; inactive means no such curve, though single readings can be large; an effect the other way counts as inactive or inconclusive.

O=C(COc1ccccc1C(=O)NCC1CCCO1)Nc1ccc(Cl)cc1Cl (stereo unspecified)	DT40 TDP1 no CPT inconclusive, TDP1 cell CPT 14.6µM
COc1ccc(Cl)cc1S(=O)(=O)Nc1ccc2c(c1)n(C)c(=O)n2C	DT40 TDP1 no CPT inconclusive, HT1080-NT tox inconclusive, HT1080 IDH1KD tx inconclusive, TDP1 cell CPT 15µM
O=C(c1ccco1)N1N=C(c2ccc3nccnc3c2)CC1c1ccccc1 (stereo unspecified)	DT40 TDP1 no CPT 18.4µM, TDP1 cell CPT inconclusive
CCOc1ncccc1C(=O)OC(C)C(=O)Nc1ccc(N2CCOCC2)cc1 (stereo unspecified)	none
O=C(Nc1ccccc1)N1CCN(c2ccc(F)cc2)CC1	DT40 TDP1 no CPT inconclusive, IL1B secr inh inconclusive, TDP1 cell CPT inconclusive
COc1ccc(C(=O)NCC(c2ccccc2)N2CCCC2)cc1S(=O)(=O)N1CCOCC1 (stereo unspecified)	none
CCOCCOC(=O)c1ccc(-n2cncn2)nc1	none
O=C(NCc1ccccc1)C1C(c2ccc3c(c2)OCO3)=Nc2ccccc2N1C(=O)c1cccc(C(F)(F)F)c1 (stereo unspecified)	DT40 TDP1 no CPT inconclusive, TDP1 cell CPT 16µM
CSc1cccc(NC(=O)CC(C)n2ccnc2)c1 (stereo unspecified)	none
COc1cc2c(cc1OC)C(C)N(C(=O)c1cc3c(s1)-c1ccccc1OC3)CC2 (stereo unspecified)	DT40 TDP1 no CPT 21µM, HT1080-NT tox inconclusive, HT1080 IDH1KD tx inconclusive, TDP1 cell CPT inconclusive
O=C(COc1ccc2ccccc2c1Br)N1CCCCC1	TDP1 cell CPT inconclusive
Cc1cc(N/N=C/c2ccc(Cl)cc2Cl)nc(NCc2ccccc2)n1	DT40 TDP1 no CPT 7.3µM, HT1080 IDH1KD tx inconclusive, TDP1 cell CPT 10µM
COc1cc(NC(=O)c2ccc(N)nc2)cc(C(=O)Nc2cccc(C(F)(F)F)c2)c1	DT40 TDP1 no CPT 16µM, TDP1 cell CPT inconclusive
COc1ccc(C(=O)NC(=O)COC(=O)c2ccc(C)o2)cc1	none
CCOCCCNC(=O)c1c(N)n(-c2ccc3c(c2)OCO3)c2nc3ccccc3nc12	none
Cc1ccc2nsnc2c1S(=O)(=O)N(Cc1ccco1)Cc1cc2ccc(C)c(C)c2[nH]c1=O	DT40 TDP1 no CPT inconclusive
Cc1ccc(CN2C(=O)c3ccccc3NC2c2cc(Br)ccc2O)cc1 (stereo unspecified)	DT40 TDP1 no CPT inconclusive, HT1080-NT tox inconclusive, HT1080 IDH1KD tx inconclusive, IL1B secr inh inconclusive
CC(C)[C@H](NC(=O)N1c2ccccc2NC(=O)[C@@H]1C(C)C)C(=O)N1CCC(C(=O)O)CC1	none
CCOC(CNC(=O)c1cccn2c(=O)c3c(C)c(C)sc3nc12)OCC	DT40 TDP1 no CPT 18.4µM, TDP1 cell CPT 16.4µM
O=C1Cc2ccccc2C(c2ccc(Cl)cc2)N1 (stereo unspecified)	DT40 TDP1 no CPT inconclusive, TDP1 cell CPT inconclusive
C=CCn1c2ccccc2c(=O)c2cc(C#CC[C@@H](C)O)ccc21	DT40 TDP1 no CPT 10µM, IL1B secr inh -67, TDP1 cell CPT 8.2µM
O=C(NCCc1csc2nc(-c3ccccc3F)nn12)c1ccccc1C(F)(F)F	DT40 TDP1 no CPT 9.2µM, TDP1 cell CPT 7.3µM (no result: HT1080-NT tox, HT1080 IDH1KD tx, IL1B secr inh)
CCN(CC)c1ccc(C(=O)Nc2ccccc2)cc1[N+](=O)[O-]	DT40 TDP1 no CPT inconclusive, IL1B secr inh -96
O=c1[nH]nc(CNc2ccc(C(F)(F)F)cc2)c2ccccc12	DT40 TDP1 no CPT 14.6µM, TDP1 cell CPT 11.6µM
Cc1ccccc1NC(=O)NC1CCCCC1C (stereo unspecified)	none
COc1ccc(NC(=O)NCc2ccco2)c(OC)c1	DT40 TDP1 no CPT inconclusive, TDP1 cell CPT inconclusive
O=C(NCC(c1ccco1)N1CCCCC1)c1cnc(Cl)c(Cl)c1 (stereo unspecified)	DT40 TDP1 no CPT inconclusive, TDP1 cell CPT inconclusive
COc1ccc(/C=C/c2sc3ccccc3[n+]2CCCCI)cc1OC	DT40 TDP1 no CPT 13µM, TDP1 cell CPT 7.9µM (no result: HT1080-NT tox, HT1080 IDH1KD tx, IL1B secr inh)
COc1ccc(NS(=O)(=O)c2cccc(C(=O)N3CCN(C(=O)c4ccco4)CC3)c2)cc1	TDP1 cell CPT 9.2µM
CC(C(=O)Nc1ccc(C#N)cc1)N(C)CC(=O)Nc1cccc(F)c1 (stereo unspecified)	none
COc1ccc(C(=O)NC2CCN(Cc3c(F)cccc3Cl)CC2)cc1OC	DT40 TDP1 no CPT inconclusive
Cc1onc(-c2c(F)cccc2Cl)c1C(=O)Nc1nnc(C2CC2)s1	DT40 TDP1 no CPT inconclusive, TDP1 cell CPT inconclusive
Clc1ccc(Cl)c(-c2nn3c(COc4ccccc4)nnc3s2)c1	DT40 TDP1 no CPT inconclusive, TDP1 cell CPT 16µM
c1ccc2sc(N3CCCCC3)nc2c1	none
COc1ccc(N2C(=O)C(CC(=O)Nc3ccc(F)cc3)N(CCC3=CCCCC3)C2=O)cc1 (stereo unspecified)	DT40 TDP1 no CPT 16µM, TDP1 cell CPT inconclusive (no result: HT1080-NT tox, HT1080 IDH1KD tx, IL1B secr inh)
CSc1ncc(CN2CCCC(C(=O)c3ccc(C(C)(C)C)cc3)C2)cn1 (stereo unspecified)	DT40 TDP1 no CPT 23µM, TDP1 cell CPT 16µM
COc1ccc(-c2c[n+]3c4n2CCCCC4=C(c2ccc(Br)cc2)C3)cc1	DT40 TDP1 no CPT 10µM, HT1080-NT tox inconclusive, HT1080 IDH1KD tx inconclusive, IL1B secr inh -98, TDP1 cell CPT 6.5µM
CCOC(=O)N1CCN(c2c(-c3ccccc3)c3cc(Cl)ccc3[nH]c2=O)CC1	DT40 TDP1 no CPT inconclusive, IL1B secr inh inconclusive, TDP1 cell CPT inconclusive
Cc1cc(/C=C(\C#N)C(N)=O)c(C)n1-c1ccc(N2CCOCC2)c([N+](=O)[O-])c1	DT40 TDP1 no CPT 23µM, TDP1 cell CPT 23µM
CC(Oc1ccc(Br)cc1)C(=O)Nc1ccc(S(=O)(=O)N(C)C2CCN(C)CC2)cc1 (stereo unspecified)	DT40 TDP1 no CPT 6.5µM, IL1B secr inh -98, TDP1 cell CPT 12µM
S=C(NCc1cccs1)Nc1cccc2ccccc12	IL1B secr inh inconclusive
CC(C)(C)c1nnc2sc(SCC(=O)c3ccc(Cl)cc3)nn2c1=O	DT40 TDP1 no CPT inconclusive, IL1B secr inh inconclusive
COc1ccc(CCNC(=O)C(=O)NCC(c2ccco2)S(=O)(=O)c2cccs2)cc1 (stereo unspecified)	DT40 TDP1 no CPT 13µM, TDP1 cell CPT 13µM (no result: HT1080-NT tox, HT1080 IDH1KD tx, IL1B secr inh)
COc1ccc(CNC(=O)CSc2nc3ccc(C)cc3[nH]2)cc1	DT40 TDP1 no CPT inconclusive, TDP1 cell CPT inconclusive
O=C(NCCCN1CCCC1=O)c1ccc2c(=O)n(Cc3ccco3)c(=S)[nH]c2c1	DT40 TDP1 no CPT inconclusive, TDP1 cell CPT 16µM
COc1ccc(OC)c(Nc2nc(-c3ccc(C)cc3)nc3ccccc23)c1	TDP1 cell CPT inconclusive (no result: HT1080-NT tox, HT1080 IDH1KD tx, IL1B secr inh)
